The panel holds about 83,000 compounds, 20% with a hit somewhere; the sample as a whole holds those more often.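 Testing used 96-well plates and a 48-hour single-concentration exposure. Example: -40 means 40% of the starting cells died.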 Values without a mark were called inactive. Activity calls are given as the source filed them. How the source made its calls: active means growth percent below 10; inactive means the rest.
Key:
Assay in all cases: NCI-60 one-dose screen, 48 h (100 = growth as untreated, 0 = no growth, -100 = all killed)
Settings in all cases: 10 µM
DU-145 prostate = test system: DU-145 prostate
K-562 leukemia = test system: K-562 leukemia
MALME-3M melanoma = test system: MALME-3M melanoma
MDA-MB-231 breast = test system: MDA-MB-231 breast
RXF 393 renal = test system: RXF 393 renal
SF-268 CNS = test system: SF-268 CNS
SF-295 CNS = test system: SF-295 CNS
SF-539 CNS = test system: SF-539 CNS
UACC-257 melanoma = test system: UACC-257 melanoma
M14 melanoma = test system: M14 melanoma

Molecule `O=C1/C(=C/c2ccc(O)cc2)Cc2ccc(Cl)cc21` has a growth (DU-145 prostate) of 111%, a growth (K-562 leukemia) of 81.8% and a growth (MALME-3M melanoma) of 106%. It also gave a growth (MDA-MB-231 breast) of 61.5%, a growth (RXF 393 renal) of 59.7% and a growth (SF-268 CNS) of 95.9%. For the same molecule, the growth (SF-295 CNS) was 92.3%, the growth (SF-539 CNS) was 82.6% and the growth (UACC-257 melanoma) was 86%. The growth (M14 melanoma) was 82.5%.

`Cc1nc(Nc2nc3ccccc3o2)nc(-c2cccc([N+](=O)[O-])c2)c1C(=O)Nc1ccc(F)c(Cl)c1` was tested, and the growth (DU-145 prostate) was 18.6%, the growth (K-562 leukemia) was 4.49% (active) and the growth (MALME-3M melanoma) was 6.18% (active). For the same molecule, the growth (MDA-MB-231 breast) was -17.4% (active), the growth (RXF 393 renal) was 29.4% and the growth (SF-268 CNS) was 11.9%. For the same molecule, the growth (SF-295 CNS) was -40.7% (active), the growth (SF-539 CNS) was 25.7% and the growth (UACC-257 melanoma) was -11.3% (active). The growth (M14 melanoma) was 15.6%.

In the case of `Cc1cc(/C=C2\SC(=Nc3ccccc3)N(C3CCCC3)C2=O)c(C)n1-c1ccc(Cl)cc1`, the growth (DU-145 prostate) is reported as -79.1% (active), the growth (K-562 leukemia) is reported as -22.8% (active) and the growth (MALME-3M melanoma) is reported as -72.8% (active). For the same molecule, the growth (MDA-MB-231 breast) was -53% (active), the growth (RXF 393 renal) was -90.2% (active) and the growth (SF-268 CNS) was -47.5% (active). The growth (SF-295 CNS) was -70.3% (active), the growth (SF-539 CNS) was -70.8% (active) and the growth (UACC-257 melanoma) was -70.8% (active). The growth (M14 melanoma) was -69.9% (active).

In the case of `Cc1ccc(C)c(S(=O)(=O)NC2c3ccccc3Oc3ccccc32)c1`, the growth (DU-145 prostate) is reported as 112%, the growth (K-562 leukemia) is reported as 90% and the growth (MALME-3M melanoma) is reported as 93.2%. For the same molecule, the growth (MDA-MB-231 breast) was 95.2%, the growth (RXF 393 renal) was 91.3% and the growth (SF-268 CNS) was 95%. It also gave a growth (SF-295 CNS) of 98.1%, a growth (SF-539 CNS) of 97.3% and a growth (UACC-257 melanoma) of 109%. For the same molecule, the growth (M14 melanoma) was 101%.

In the case of `N#CN1CC[C@H](C(=O)Nc2ncc(-c3ccccc3)s2)C1`, the growth (DU-145 prostate) is reported as 0.607% (active), the growth (K-562 leukemia) is reported as 2.31% (active) and the growth (MALME-3M melanoma) is reported as -16.4% (active). For the same molecule, the growth (MDA-MB-231 breast) was 3.84% (active), the growth (RXF 393 renal) was -45% (active) and the growth (SF-268 CNS) was 0.182% (active). The growth (SF-295 CNS) was 18.8%, the growth (SF-539 CNS) was -16.9% (active) and the growth (UACC-257 melanoma) was -8.04% (active). The growth (M14 melanoma) was -7.98% (active).

In the case of `Cc1ccc(C2C=C(c3ccc(Cl)cc3)N=C3SC=CN32)c(Br)c1` (stereo not given), the growth (DU-145 prostate) is reported as 89.1%, the growth (K-562 leukemia) is reported as 44.9% and the growth (MALME-3M melanoma) is reported as 87.3%. It also gave a growth (MDA-MB-231 breast) of 90%, a growth (RXF 393 renal) of 71.7% and a growth (SF-268 CNS) of 92%. For the same molecule, the growth (SF-295 CNS) was 96.1%, the growth (SF-539 CNS) was 89.7% and the growth (UACC-257 melanoma) was 103%. The growth (M14 melanoma) was 94.4%.

`N/C(=N\O)c1cn(C2OC(CO)C(O)C2O)c2ncnc(N)c12` (stereo not given) was tested, and the growth (DU-145 prostate) was 0.144% (active), the growth (K-562 leukemia) was 7.52% (active) and the growth (MALME-3M melanoma) was -78.3% (active). The growth (MDA-MB-231 breast) was 5.86% (active), the growth (RXF 393 renal) was -9.98% (active) and the growth (SF-268 CNS) was 9.34% (active). The growth (SF-295 CNS) was -16.7% (active), the growth (SF-539 CNS) was 1.24% (active) and the growth (UACC-257 melanoma) was -23.8% (active). The growth (M14 melanoma) was -28.3% (active).

With `Nc1nc2c(nnn2C2CC(O)C(CO)O2)c(=O)[nH]1` (stereo not given) the growth (DU-145 prostate) was 21.8%, the growth (K-562 leukemia) was 40.5% and the growth (MALME-3M melanoma) was 79.5%. The growth (MDA-MB-231 breast) was 58.5%, the growth (RXF 393 renal) was 50.6% and the growth (SF-268 CNS) was 50.2%. It also gave a growth (SF-295 CNS) of 56.4%, a growth (SF-539 CNS) of 33.4% and a growth (UACC-257 melanoma) of 77.7%. It also gave a growth (M14 melanoma) of 40%.

In the case of `N#CN1CC[C@H](C(=O)Nc2ncc(-c3ccncc3)s2)C1`, the growth (DU-145 prostate) is reported as 8.45% (active), the growth (K-562 leukemia) is reported as 3.89% (active) and the growth (MALME-3M melanoma) is reported as -19.4% (active). The growth (MDA-MB-231 breast) was 2.16% (active), the growth (RXF 393 renal) was -58.8% (active) and the growth (SF-268 CNS) was 5.17% (active). For the same molecule, the growth (SF-295 CNS) was 4.53% (active), the growth (SF-539 CNS) was -20.7% (active) and the growth (UACC-257 melanoma) was -19.4% (active). For the same molecule, the growth (M14 melanoma) was 1.13% (active).

`O=C(Nc1ccc(OCc2nnc(-c3ccccc3)o2)c(F)c1)Nc1ccc(Cl)c(Cl)c1` gave a growth (DU-145 prostate) of 64.1%, a growth (K-562 leukemia) of 34.4% and a growth (MALME-3M melanoma) of 57.8%. The growth (MDA-MB-231 breast) was 64.5%, the growth (RXF 393 renal) was 56.3% and the growth (SF-268 CNS) was 80.7%. The growth (SF-295 CNS) was 39.4%, the growth (SF-539 CNS) was 75.5% and the growth (UACC-257 melanoma) was 59.9%. It also gave a growth (M14 melanoma) of 70.4%.

Molecule `Nc1c(C(=O)NC2CCCCC2)sc2nc3c(cc12)C(=O)CCC3` has a growth (DU-145 prostate) of 102%, a growth (K-562 leukemia) of 88.4% and a growth (MALME-3M melanoma) of 139%. For the same molecule, the growth (MDA-MB-231 breast) was 101%, the growth (RXF 393 renal) was 92.1% and the growth (SF-268 CNS) was 109%. It also gave a growth (SF-295 CNS) of 88.8%, a growth (SF-539 CNS) of 107% and a growth (UACC-257 melanoma) of 88.1%. For the same molecule, the growth (M14 melanoma) was 103%.

Work on `CCCn1c(=O)c2c(nc(-c3cccc(OCCCCl)c3)n2C)n(CCC)c1=O` yielded a growth (DU-145 prostate) of 61.3%, a growth (K-562 leukemia) of 92.6% and a growth (MALME-3M melanoma) of 62.2%. It also gave a growth (MDA-MB-231 breast) of 36.2%, a growth (RXF 393 renal) of 37% and a growth (SF-268 CNS) of 59.9%. It also gave a growth (SF-295 CNS) of 15.3%, a growth (SF-539 CNS) of 63% and a growth (UACC-257 melanoma) of 82.1%. For the same molecule, the growth (M14 melanoma) was 68.6%.

`CC(=O)N(O)c1ccc(/C=C/c2ccccc2)cc1` was tested, and the growth (DU-145 prostate) was 3.54% (active), the growth (K-562 leukemia) was 73.3% and the growth (MALME-3M melanoma) was 94%. For the same molecule, the growth (MDA-MB-231 breast) was 48.7%, the growth (RXF 393 renal) was -11% (active) and the growth (SF-268 CNS) was 12.4%. The growth (SF-295 CNS) was -26.7% (active), the growth (SF-539 CNS) was 33.6% and the growth (UACC-257 melanoma) was -6.82% (active). The growth (M14 melanoma) was 46.2%.

In the case of `COc1ccc2c(=O)cc(C(Cl)(Cl)Cl)oc2c1`, the growth (DU-145 prostate) is reported as 0.575% (active), the growth (K-562 leukemia) is reported as -12.7% (active) and the growth (MALME-3M melanoma) is reported as -87.5% (active). For the same molecule, the growth (MDA-MB-231 breast) was -31.1% (active), the growth (RXF 393 renal) was -72.1% (active) and the growth (SF-268 CNS) was -36.4% (active). The growth (SF-295 CNS) was -31.1% (active), the growth (SF-539 CNS) was -27.4% (active) and the growth (UACC-257 melanoma) was -48.9% (active). The growth (M14 melanoma) was -67.1% (active).
